PLK1 PBD block: PLK1 (human) polo-box domain binding inhibition | Potency, µM, without a hit: max response, negative = inhibition, most hits filed as inhibitors | AID 720504 | 2.8% of 360,000 active | P53350 | Plk1 PBD binding of FITC phosphopeptide, fluorescence polarization; note: potency is the fitted concentration of half-maximal effect; series mostly up to about 57 µM; % is set by controls: 0 for no effect and ±100 for the full control effect; nearly all actives have a fitted effect of over 65% in size
G9a inh: G9a (human) methyltransferase inhibition; Q96KQ7; G9a H3K9 monomethylation, AlphaScreen, 2 h; Potency, µM (highest dose often 102 µM), for the others: at the top dose activity, negative = inhibition, actives largely listed as inhibitors; 8.8% of 350,000 active; note: potency is the fitted concentration of half-maximal effect; % is set by controls: 0 for no effect and ±100 for the full control effect; nearly all actives have a fitted effect of over 75% in size
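G9a (20 nM) was preincubated 15 min with compound, then reacted 2 h at room temperature with 500 nM biotin-H3K9 peptide and 20 µM SAM. Monomethyl-H3K9 detected by AlphaScreen using anti-H3K9me1 antibody.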
HP1b chromo inh: blocks HP1-beta chromodomain binding to methylated histone tails. P83916. AlphaScreen HP1-beta / biotin-H3K9me3 peptide binding. Potency, µM (titrated, usually from 114 µM), for the others: top-dose activity change, negative = inhibition, hits mostly inhibitors. 0.56% of 390,000 active. AID 540317; note: potency is the fitted concentration of half-maximal effect; nearly all actives have a fitted effect of over 70% in size
Target sequence (P83916 whole entry, looked up): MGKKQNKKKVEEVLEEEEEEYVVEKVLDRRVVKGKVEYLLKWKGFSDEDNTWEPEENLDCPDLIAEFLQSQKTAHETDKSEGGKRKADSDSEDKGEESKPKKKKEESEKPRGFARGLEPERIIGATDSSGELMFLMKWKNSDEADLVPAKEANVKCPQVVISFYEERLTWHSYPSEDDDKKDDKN
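AlphaScreen: HP1-beta (50 nM) preformed 30 min with biotin-H3(1-18)K9me3 peptide (50 nM) in PBS pH 7.4, 0.01% Tween-20. Compound added for 30 min at RT, then streptavidin donor/nickel chelate acceptor beads (10 ug/mL) for 30 min.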
BAZ2B inh: BAZ2B (human) inhibition. AID 504333. Potency, µM (highest dose often 114 µM), for the others: at the top dose activity change, negative = inhibition, actives largely listed as inhibitors. 4.4% of 360,000 active. AlphaScreen BAZ2B-H3K14Ac peptide displacement. Q9UIF8; note: potency is the fitted concentration of half-maximal effect; % is set by controls: 0 for no effect and ±100 for the full control effect; nearly all actives have a fitted effect of over 60% in size
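AlphaScreen luminescence quantifies BAZ2B engagement of H3K14Ac peptide; the protein and biotinylated peptide are both at 50 nM final, buffer PBS pH 7.4 with 0.01% Tween-20, all steps at room temperature.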
PI5P4Ka inh: PI5P4K alpha (human) kinase inhibition; P48426; PI5P4Kalpha enzyme, ADP-Glo luminescence, 60 min; stronger effect = lower value; max response, %; 1.2% of 330,000 active; active = max response of -50% or lower; inconclusive = between -30% and -50%; inactive = -30% or higher; note: value at the top dose of about 77 µM; % is set by controls: 0 for no effect and ±100 for the full control effect
Target sequence (P48426 whole entry, looked up): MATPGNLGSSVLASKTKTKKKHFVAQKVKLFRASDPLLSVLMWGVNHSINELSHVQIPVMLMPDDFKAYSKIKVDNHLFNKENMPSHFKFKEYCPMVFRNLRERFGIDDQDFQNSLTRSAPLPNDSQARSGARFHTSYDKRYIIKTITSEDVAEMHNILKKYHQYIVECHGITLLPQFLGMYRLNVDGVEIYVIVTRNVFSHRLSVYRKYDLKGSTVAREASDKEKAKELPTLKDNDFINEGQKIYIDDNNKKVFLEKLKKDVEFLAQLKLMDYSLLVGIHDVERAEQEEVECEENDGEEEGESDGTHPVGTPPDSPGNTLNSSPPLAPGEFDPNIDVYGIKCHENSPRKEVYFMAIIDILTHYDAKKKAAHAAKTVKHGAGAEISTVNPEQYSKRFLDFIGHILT
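Luminescence from ADP-Glo served as readout of PI5P4Kalpha activity in a qHTS format. Reaction: enzyme, substrate, compound, ATP at 5 microM final, 60 min at RT.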
JMJD2A Tudor: inhibitors of human JMJD2A Tudor domain; AlphaScreen JMJD2A-Tudor / H3K4me3 peptide binding; O75164; 4.4% of 390,000 active; Potency, µM (doses to about 114 µM), inactives show at the top dose activity change, negative = inhibition, hits mostly inhibitors; note: potency is the fitted concentration of half-maximal effect; % is set by controls: 0 for no effect and ±100 for the full control effect; nearly all actives have a fitted effect of over 50% in size
Starred values were filed as active, the others as inactive; ? = inconclusive; · = no result shown; [ ] = dose if it differs, or a comment. Most compounds without a hit are left out; they make up all but 12% or so of the library. Unless noted, calls come from the whole dose curve; as a rule, active = well fitted curve in the direction sought with a large enough effect; inconclusive = small, poorly fitted or top-dose-only effect, or another doubt; inactive = no such curve, though single readings can be large; an effect the other way counts as inactive or inconclusive.

SMILES	PLK1 PBD block	G9a inh	HP1b chromo inh	BAZ2B inh	PI5P4Ka inh	JMJD2A Tudor
Cc1ccc(C(=O)N2CCC(N3CCN(Cc4ccc(F)cc4)C(=O)C3=O)CC2)cc1	·	6.6%[59 µM]	19.4%	-3.6%	·	-6.5%
COc1ccc(/C=N/S(=O)(=O)c2cccs2)cc1	-4.9%	-2.3%[59 µM]	16.4%	4.8%	-3.6	10.5%
Cc1ccccc1-n1c(SCC(=O)N2CCN(c3ccccc3)CC2)nnc1-c1ccncc1	1.1%	44.7µM*	20.1%	11.6%	·	-22.2%
COc1ccc(OC)c(CN2C(=O)CN(S(C)(=O)=O)CC2(C)C(=O)NCc2ccccc2)c1 (stereo not drawn)	-4.1%	·	·	·	-0.4	·
COc1ccc(C(=O)NCC(=O)N2CCC3(CC2)NCCc2[nH]cnc23)cc1	-9.0%	-9.2%	17.6%	-8.3%	0.6	-18.8%
CCNc1ccc2noc3c2c1C(=O)c1ccccc1-3	1.06µM*	?	?	31.6µM*	·	?
COc1ccccc1CN1CCSCC1	-12.9%	?	70.8µM*	50.1µM*	·	6.31µM*
COC(=O)c1cc2oc(C)cc2n1Cc1cccc(Cl)c1	·	14.1µM*	18.1%	-38.5%	·	16.7%
O=C1CCCC/C1=C/Nc1ccc2c(c1)OCO2	-13.8%	35.5µM*	-3.9%	?	-6.4	-13.8%
CCOC(=O)N1CCN(C(=O)CN2C(=O)/C(=C\c3cccc(OC)c3)SC2=S)CC1	·	·	10.6%	·	·	-21.3%
COc1ccc(C)cc1NC(=O)N1CCN(c2cc(-c3noc(C)n3)ccc2C)CC1	·	44.4%[59 µM]	19.4%[57 µM]	7.7%	·	-22.9%
COc1ccc(NC2=C(NC(C)=O)C(=O)c3ccccc3C2=O)cc1	-2.0%	?	?	?	-15.7	-21.0%
CCn1c2ccccc2c2cc(CN3CCN(C(=O)c4ccco4)CC3)ccc21	-2.8%	?	?	?	-6.4	35.5µM*
COc1cc(OC)c(N(C)S(=O)(=O)c2cccc(C(=O)OCC(=O)N(C)Cc3ccccc3)c2)cc1Cl	-2.4%	·	20.5%	·	4.3	-16.4%
Cc1ccc(C(=O)Nc2ccc3oc(-c4ccccc4C)nc3c2)cc1	·	1.7%[59 µM]	51.5%	-11.6%	·	-3.3%
Cc1nc2ccc3nc(NC(=O)c4ccco4)sc3c2s1	-8.8%	·	123.8%	·	-28.2	?
Cn1c(CSc2nc3ccccc3s2)nnc1SCC(=O)NCc1ccccn1	-12.1%	-23.1%[59 µM]	-8.7%	26.5%	2.0	-3.1%[11.4 µM]
COc1cccc2nc(-c3cccs3)nc(NN3C(=O)C=C(C)C3=O)c12	·	·	·	·	·	-25.5%
CN(C(=O)COC(=O)Cc1c(F)cccc1Cl)c1c(N)n(Cc2ccccc2)c(=O)[nH]c1=O	-3.1%	6.5%[12.7 µM]	14.0%	-1.1%	1.7	-2.9%
O=C(CCS(=O)(=O)c1ccc(Br)cc1)NCc1cccs1	?	?	50.1µM*	50.1µM*	-0.2	35.5µM*
Cc1oc2ccc(O)c(CN3CCCC3)c2c1C(=O)Nc1cccc(Cl)c1C	·	-5.2%[59 µM]	21.5%	-4.0%	·	-9.0%
CCn1cc([N+](=O)[O-])c(C(=O)N2N=C(c3ccc(OC)cc3OC)CC2c2ccccc2O)n1 (stereo not drawn)	-9.2%	44.7µM*	?	-2.5%	-8.9	?
CCOC(=O)C1=C(C)N=c2s/c(=C\c3ccc(OCC(=O)O)cc3)c(=O)n2C1c1ccc(OC(C)C)cc1 (stereo not drawn)	23.8µM*	?	3.6%	?	-6.6	?
O=C(N/N=C/c1ccco1)C1CC1	-7.9%	-9.6%[59 µM]	39.0%	-2.4%	3.3	-3.4%
CC(NC(=O)COc1ccc(Br)cc1)C(=O)O (stereo not drawn)	-1.5%	?	26.7%	2.1%	·	-10.1%
CCC1(c2ccccc2)NC(=O)N(CC(=O)Nc2ccc3c(C)cc(=O)oc3c2)C1=O (stereo not drawn)	-3.5%	-13.8%[59 µM]	9.3%	9.1%	5.3	-22.1%
CCCC[C@@H]1C=C(C(=O)O)[C@H](c2ccc(Cl)c(Cl)c2)N1S(=O)(=O)c1ccc(C)cc1	29.9µM*	·	19.4%	·	7.6	-21.9%

From PubChem BioAssay
